Measured values published in ChEMBL document CHEMBL2218924, “A broad activity screen in support of a chemogenomic map for kinase signalling research and drug discovery” (Biochem J, 2013).

Each molecule was assayed against Platelet-derived growth factor receptor beta (Homo sapiens) (UniProt P09619). Details: at 1 µM.
Sequence of Platelet-derived growth factor receptor beta (Homo sapiens) (P09619 whole entry): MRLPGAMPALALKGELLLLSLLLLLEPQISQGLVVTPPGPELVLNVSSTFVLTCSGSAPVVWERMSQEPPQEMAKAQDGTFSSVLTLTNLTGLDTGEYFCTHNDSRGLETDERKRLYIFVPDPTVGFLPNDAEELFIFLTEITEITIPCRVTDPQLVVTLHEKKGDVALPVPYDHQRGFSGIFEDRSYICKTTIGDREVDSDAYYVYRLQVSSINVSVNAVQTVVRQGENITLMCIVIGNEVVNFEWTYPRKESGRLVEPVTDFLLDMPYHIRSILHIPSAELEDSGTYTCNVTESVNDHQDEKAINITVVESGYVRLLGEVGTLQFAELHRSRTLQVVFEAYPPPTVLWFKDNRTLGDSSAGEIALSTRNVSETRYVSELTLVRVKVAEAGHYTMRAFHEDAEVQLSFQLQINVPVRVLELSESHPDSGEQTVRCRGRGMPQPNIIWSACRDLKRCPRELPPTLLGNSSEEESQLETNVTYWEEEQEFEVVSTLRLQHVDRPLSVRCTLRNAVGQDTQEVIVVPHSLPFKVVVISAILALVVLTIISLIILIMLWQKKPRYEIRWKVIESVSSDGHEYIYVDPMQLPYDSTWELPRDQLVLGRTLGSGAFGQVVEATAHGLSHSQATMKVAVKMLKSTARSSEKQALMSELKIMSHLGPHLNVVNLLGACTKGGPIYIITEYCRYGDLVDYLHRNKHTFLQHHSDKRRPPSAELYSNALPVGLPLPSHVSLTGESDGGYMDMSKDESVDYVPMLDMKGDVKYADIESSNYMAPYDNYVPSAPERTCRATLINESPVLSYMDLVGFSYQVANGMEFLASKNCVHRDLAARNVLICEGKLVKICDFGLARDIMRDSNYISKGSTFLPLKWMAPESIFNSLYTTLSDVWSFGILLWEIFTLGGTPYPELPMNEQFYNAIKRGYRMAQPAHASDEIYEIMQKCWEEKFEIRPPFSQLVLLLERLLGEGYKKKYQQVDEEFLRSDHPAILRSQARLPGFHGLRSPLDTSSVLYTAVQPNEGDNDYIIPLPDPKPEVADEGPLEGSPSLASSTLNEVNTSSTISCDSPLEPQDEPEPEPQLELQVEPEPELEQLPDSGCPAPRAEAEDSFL

Compound	residual activity [%]
c1ccc(-c2cnc(Nc3ccc(OCCN4CCCC4)cc3)s2)cc1	3
O=C1Cc2c([nH]c3ccc([N+](=O)[O-])cc23)-c2ccccc2N1	107
COc1cc2ncnc(Nc3cccc(Cl)c3)c2cc1OC	102
CCN(CC)CCNC(=O)c1c(C)[nH]c(/C=C2\C(=O)Nc3ccc(Cl)cc32)c1C	1
COc1cc2nccc(Oc3ccc(NC(=S)NC(=O)c4ccccc4C)cc3)c2cc1OC	31
CN(C)S(=O)(=O)c1ccc2c(c1)/C(=C/c1cc3c([nH]1)CCCC3)C(=O)N2	80
O=C(CCCc1ccc(-c2ccccc2F)cc1)Nc1ccc(O)cc1	102
O=C(c1ccccc1)c1ccc(N2CCOCC2)cc1O	116
CCOC(=O)c1c(C)[nH]c(/C=C2\C(=O)Nc3ccccc32)c1C	90
O=C(Nc1ccc(Cl)cc1)c1ccccc1NCc1ccncc1	46
Nc1ncnc2[nH]nc(Nc3ccc(F)cc3)c12	107
CCCCc1c(-c2ccc(OC)cc2)[nH]c2nccnc12	104
COc1cc2c(cc1OC)-c1n[nH]c(Nc3cccc(F)c3)c1C2	11
O=C(c1cc2cc(O)ccc2[nH]1)c1cc2cc(O)ccc2[nH]1	35
CC(C)(C)n1nc(Cc2cccc3ccccc23)c2c(N)ncnc21	99
Nc1ncnc2c1c(-c1ccc(Oc3ccccc3)cc1)cn2C1CCCC1	54
O=C1NC(=O)c2c1c1c3ccccc3[nH]c1n1cncc21	88
NC(=O)Nc1sc(-c2ccc(F)cc2)cc1C(N)=O	89
O=C1Nc2ccc(Cl)cc2/C1=C/c1cc(Cl)c(O)c(Cl)c1	75
CCCC(=O)Oc1ccc2[nH]c(C(=O)c3cc4ccccc4[nH]3)cc2c1	99

These molecules were tested against Platelet-derived growth factor receptor beta (Homo sapiens) (UniProt P09619). Details: at 10 µM.

Compound	residual activity [%]
COc1ccc2c(c1)c(C1=C(c3c[nH]c4ccccc34)C(=O)NC1=O)cn2CCCN(C)C	63
c1ccc(-c2cnc(Nc3ccc(OCCN4CCCC4)cc3)s2)cc1	0
O=C1Cc2c([nH]c3ccc([N+](=O)[O-])cc23)-c2ccccc2N1	100
COc1cc2ncnc(Nc3cccc(Cl)c3)c2cc1OC	103
CCN(CC)CCNC(=O)c1c(C)[nH]c(/C=C2\C(=O)Nc3ccc(Cl)cc32)c1C	1
COc1cc2nccc(Oc3ccc(NC(=S)NC(=O)c4ccccc4C)cc3)c2cc1OC	9
CN(C)S(=O)(=O)c1ccc2c(c1)/C(=C/c1cc3c([nH]1)CCCC3)C(=O)N2	90
O=C(CCCc1ccc(-c2ccccc2F)cc1)Nc1ccc(O)cc1	125
Oc1cccc(-c2nc(N3CCOCC3)c3oc4ncccc4c3n2)c1	98
O=C1NC(=O)C(c2c[nH]c3ccccc23)=C1c1c[nH]c2ccccc12	83
O=C(c1ccccc1)c1ccc(N2CCOCC2)cc1O	99
CCOC(=O)c1c(C)[nH]c(/C=C2\C(=O)Nc3ccccc32)c1C	92
O=C(Nc1ccc(Cl)cc1)c1ccccc1NCc1ccncc1	4
Nc1ncnc2[nH]nc(Nc3ccc(F)cc3)c12	109
CCCCc1c(-c2ccc(OC)cc2)[nH]c2nccnc12	105
COc1cc2c(cc1OC)-c1n[nH]c(Nc3cccc(F)c3)c1C2	1
O=C(c1cc2cc(O)ccc2[nH]1)c1cc2cc(O)ccc2[nH]1	6
CC(C)(C)n1nc(Cc2cccc3ccccc23)c2c(N)ncnc21	71
Nc1ncnc2c1c(-c1ccc(Oc3ccccc3)cc1)cn2C1CCCC1	6
O=C1NC(=O)c2c1c1c3ccccc3[nH]c1n1cncc21	92
NC(=O)Nc1sc(-c2ccc(F)cc2)cc1C(N)=O	55
O=C1Nc2ccc(Cl)cc2/C1=C/c1cc(Cl)c(O)c(Cl)c1	25
CCCC(=O)Oc1ccc2[nH]c(C(=O)c3cc4ccccc4[nH]3)cc2c1	93
